Drawing on PubChem BioAssay, this text covers z-score and composite z-score for 9 compounds.

The nature of assay [1]: HepG2 liver cancer cell viability effects, profiling panel, resazurin fluorescence, 24 h, PK04 Diversity Set (AID 1172). The note with it: higher = more signal. In general terms: The colour change of resazurin is a common sign of viable cells or microbes.
Assay [2] in a line: basal S. cerevisiae growth modulation, no modifier, primary screen, OD600, strain BY4716, 24 h, basal condition (AID 1173). The conditions noted are these: OD600, 24 h, higher = more signal, called active from +8 up or from −8 down.
Assay [3] in a line: MM1S myeloma cell viability, profiling panel, resazurin fluorescence, basal, 24 h, PK04 Diversity Set (AID 1174). The note with it: higher = more signal, called active from +8 up or from −8 down.
Assay [4] has as its target Dihydroorotate dehydrogenase (quinone), mitochondrial (Plasmodium falciparum (isolate 3D7)) (UniProt Q08210). Briefly: PfDHODH enzyme inhibitors, primary screen, biochemical, C-terminal His tag, absorbance 600 nm (AID 1175).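 Note: recombinant parasite enzyme with a five histidine tag at its C terminus.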 The note with it: DCIP absorbance 600 nm, higher = more signal, called active from +8 up or from −8 down.
The nature of assay [5]: P. aeruginosa biofilm formation inhibitors, primary screen, strain PAO1, LB-PBS medium, absorbance 600 nm (AID 1176). The conditions noted are these: P. aeruginosa PAO1 growth/biofilm, A600, 12 h; higher = more signal.
Assay [6] can be described thus: S. cerevisiae RM11-1a growth modifiers, primary screen, strain RM11-1a, OD600, basal, 24 h (AID 1177).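 Note: cultures grown under basal conditions with no added stressor.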 The conditions noted are these: OD600, 24 h, higher = more signal, called active from +8 up or from −8 down.
A short description of assay [7]: E. coli acrAB mutant growth effects, primary screen, E. coli filamentation inducers, strain DRC39, OD650, 24 h (AID 1178).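 Note: growth measured as culture turbidity by optical density at 650 nm.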 The note with it: higher = more signal, called active from +8 up or from −8 down.
Assay [8] in a line: E. coli acrAB mutant growth effects, primary screen, E. coli filamentation inducers, strain DRC39, OD650, 48 h (AID 1179).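 Note: screen aims at cell division blockers that make cells filament.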 The conditions noted are these: E. coli DRC39 delta-acrAB growth, higher = more signal, called active from +8 up or from −8 down.
Assay [9] can be described thus: RPMI8226 myeloma cell viability, profiling panel, resazurin fluorescence, basal, 24 h, PK04 Diversity Set (AID 1180).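 Note: RPMI8826 multiple myeloma cell line at 5000 cells per well.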 The conditions noted are these: higher = more signal.
The target of assay [10] is E3 ubiquitin-protein ligase XIAP (Homo sapiens) (UniProt P98170). Put plainly: XIAP binders, primary screen, biophysical, small-molecule microarray, fluorescence 635 nm (AID 1181).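 Note: score merges 667 nm emission and signal to noise over triplicate slides.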 The note with it: small-molecule microarray binding, higher = more signal.
The test system of assay [11] is XIP peptide (Xip251-270) binding. Put plainly: small-molecule binders of XIP peptide, primary screen, biochemical, small-molecule microarray, fluorescence 635/667 nm, 0.1 µg/mL protein (AID 1182). The conditions noted are these: fluorescent protein binding, 635 nm, higher = more signal, called active from +8 up or from −8 down.
For a further assay, the system named is XIP peptide (Xip251-270). Put plainly: small-molecule binders of XIP peptide, primary screen, biochemical, small-molecule microarray, fluorescence 635/667 nm, 0.5 µg/mL protein (AID 1183). The conditions noted are these: small-molecule microarray binding, fluorescence 635 nm; higher = more signal.
Assay [12] in a line: Plasmodium falciparum growth inhibition, primary screen, strain 3D7, DAPI fluorescence, 100 nL (AID 1184).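 Note: parasites grown inside human red blood cells in medium with human serum.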 The conditions noted are these: P. falciparum 3D7 growth, 3 d, higher = more signal.
Assay [13] has as its target Homeobox protein Hox-A13 (Mus musculus) (UniProt Q62424). Briefly: inhibitors of HoxA13-DNA binding, primary screen, biochemical, fluorescence polarization, labeled oligonucleotide (AID 1185). The conditions noted are these: 15 min, higher = more signal, called active from +8 up or from −8 down. A general note: Polarisation of emitted light reports the rotation of a fluorescent probe.

Assay [14] in a line: inhibitors of hydroxyurea-induced Chk1 phosphorylation, primary screen, imaging, HeLa, phospho-Chk1 antibody, percent positive cells (AID 1186). The note with it: hydroxyurea-induced phospho-Chk1 immunofluorescence imaging, higher = more signal.
Assay [15] is described as follows: inhibitors of hydroxyurea-induced Chk1 phosphorylation, primary screen, imaging, HeLa, phospho-Chk1 nuclear intensity (AID 1187). The note with it: hydroxyurea-induced phospho-Chk1 immunofluorescence imaging, higher = more signal.

Activity calls are given as the source filed them. Unless noted, the rule behind the calls is not given here.

Sequence of Dihydroorotate dehydrogenase (quinone), mitochondrial (Plasmodium falciparum (isolate 3D7)) (Q08210 whole entry, looked up): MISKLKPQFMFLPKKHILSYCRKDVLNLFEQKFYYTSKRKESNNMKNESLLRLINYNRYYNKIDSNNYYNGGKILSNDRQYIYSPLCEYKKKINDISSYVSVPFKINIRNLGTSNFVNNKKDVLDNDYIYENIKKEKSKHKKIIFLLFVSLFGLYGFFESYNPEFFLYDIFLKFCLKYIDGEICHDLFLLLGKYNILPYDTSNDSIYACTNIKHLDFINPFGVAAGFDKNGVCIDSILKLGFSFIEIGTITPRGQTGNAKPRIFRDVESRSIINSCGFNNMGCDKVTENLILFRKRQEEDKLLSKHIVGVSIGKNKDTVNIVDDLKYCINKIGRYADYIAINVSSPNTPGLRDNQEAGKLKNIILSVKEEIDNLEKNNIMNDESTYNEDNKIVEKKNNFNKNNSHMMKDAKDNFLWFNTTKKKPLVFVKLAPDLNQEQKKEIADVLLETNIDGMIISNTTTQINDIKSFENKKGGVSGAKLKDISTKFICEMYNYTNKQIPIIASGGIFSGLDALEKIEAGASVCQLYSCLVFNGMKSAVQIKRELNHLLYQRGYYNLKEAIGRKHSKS
Sequence of Homeobox protein Hox-A13 (Mus musculus) (Q62424 whole entry, looked up): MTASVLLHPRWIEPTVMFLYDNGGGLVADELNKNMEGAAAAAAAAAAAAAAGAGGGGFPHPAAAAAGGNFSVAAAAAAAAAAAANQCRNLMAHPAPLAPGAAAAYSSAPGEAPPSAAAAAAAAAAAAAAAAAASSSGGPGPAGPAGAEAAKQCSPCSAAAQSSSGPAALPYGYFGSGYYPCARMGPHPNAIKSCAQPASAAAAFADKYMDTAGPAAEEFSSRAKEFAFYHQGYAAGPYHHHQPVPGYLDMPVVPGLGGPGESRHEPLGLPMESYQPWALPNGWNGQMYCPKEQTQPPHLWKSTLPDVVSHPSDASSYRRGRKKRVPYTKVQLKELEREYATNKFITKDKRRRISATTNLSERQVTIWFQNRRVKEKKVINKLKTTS
Sequence of E3 ubiquitin-protein ligase XIAP (Homo sapiens) (P98170 whole entry, looked up): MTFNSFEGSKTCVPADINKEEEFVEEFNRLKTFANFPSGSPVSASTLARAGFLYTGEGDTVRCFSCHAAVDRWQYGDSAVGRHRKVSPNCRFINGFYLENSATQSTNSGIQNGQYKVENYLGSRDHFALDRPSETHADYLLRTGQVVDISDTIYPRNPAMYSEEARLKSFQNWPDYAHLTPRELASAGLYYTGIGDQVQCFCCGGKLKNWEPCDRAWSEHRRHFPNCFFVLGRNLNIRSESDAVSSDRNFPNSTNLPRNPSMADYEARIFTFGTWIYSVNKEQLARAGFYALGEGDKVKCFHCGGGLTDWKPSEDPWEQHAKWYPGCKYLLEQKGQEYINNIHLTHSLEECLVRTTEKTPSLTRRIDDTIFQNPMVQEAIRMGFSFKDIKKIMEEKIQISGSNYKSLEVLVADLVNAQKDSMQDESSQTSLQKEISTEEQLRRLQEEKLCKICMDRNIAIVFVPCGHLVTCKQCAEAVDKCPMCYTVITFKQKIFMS

As for `CCC[C@@H]1C[C@@]1(CCC)[C@@H](NC(=O)c1ccco1)c1ccc(Cl)cc1`, the z-score is 1.6 in [1]; 0.614 (inactive) in assay [2]; 0.254 (inactive) in assay [3]; 0.439 (inactive) in [5]; 0.288 (inactive) in [6]; -0.195 (inactive) in assay [7]. In addition, the z-score was 0.105 (inactive) in assay [8]; -1.67 in assay [9]; -1.21 in assay [12]; -0.61 (inactive) in [13]; 0.348 (inactive) in [14]; 0.241 (inactive) in [15]. Besides, the composite z-score in assay [4] is -0.152 (inactive); in assay [10] it was -0.683; in [11], 0.0025 (inactive); with XIP peptide (Xip251-270), -0.835.

Turning to `Cc1ccc(S[C@]2(C(=O)NCC(C)C)CC(=O)N(C3CCCCC3)[C@@H]2c2ccc(CO)cc2I)cc1`, the z-score is 0.33 in assay [1]; -1.05 (inactive) in [2]; 0.0989 (inactive) in assay [3]; -0.81 (inactive) in [5]; -0.115 (inactive) in [6]; 0.12 (inactive) in assay [7]. The z-score in assay [8] is 0.598 (inactive); in assay [9] it was -0.693; in assay [12] it was -1.82; in [13], -3.86 (inactive); in assay [14], 0.263 (inactive); in assay [15], 0.746 (inactive). The composite z-score in assay [4] is -0.0804 (inactive); in [10] it was -0.0559; in assay [11], 1.4 (inactive); in the assay with XIP peptide (Xip251-270) it was 0.254.

Take `COCCOC(=O)N1C(=O)[C@@]2(c3cc(C#CC4(O)CCCCCC4)ccc31)[C@H](C(=O)N1CCN(c3ncccn3)CC1)[C@H]1C(=O)O[C@H](c3ccccc3)[C@H](c3ccccc3)N1[C@@H]2c1ccc(O)cc1`: the z-score was -0.597 in [1]; 1.04 (inactive) in [2]; -0.0906 (inactive) in assay [3]; 0.545 (inactive) in assay [5]; 2.1 (inactive) in assay [6]; -0.19 (inactive) in assay [7]. Besides, the z-score in assay [8] was 0.37 (inactive); in [9] it was 0.74; in [12] it was -0.849; in [13], -0.575 (inactive); in [14] it was 0.133 (inactive); in [15], 0.559 (inactive). For the same compound, the composite z-score in assay [4] was 0.59 (inactive); in [10], -0.177; in [11] it was 0.119 (inactive); in the assay on XIP peptide (Xip251-270), 0.723.

On to `C[C@]12C(=O)N(CCCCCO)[C@@H]3C(=O)N(c4ccc(Cl)cc4)CC=CC31O[C@@H]1/C=C\CCCOC(=O)C12` (some centres undefined), for which the z-score in [1] is -0.626; in [2], -0.225 (inactive); in assay [3], 0.194 (inactive); in assay [5] it was -0.677 (inactive); in assay [6] it was -0.605 (inactive); in assay [7] it was -0.308 (inactive). Besides, the z-score in assay [8] was -0.175 (inactive); in [9], -0.135; in assay [12] it was 1.77; in assay [13], -4.29 (inactive); in assay [14], 0.0276 (inactive); in [15], 0.596 (inactive). The composite z-score in [4] was -0.841 (inactive); in assay [10], 0.234; in assay [11] it was 0.951 (inactive); with XIP peptide (Xip251-270), 0.0211.

Consider `O=[N+]([O-])c1ccc(C[n+]2ccc(-c3ccc(CO)cc3)cc2)o1`, for which the z-score is -0.216 in assay [1]; -5.16 (inactive) in assay [2]; -0.979 (inactive) in [3]; 0.503 (inactive) in assay [5]; -0.0644 (inactive) in assay [6]; -1.11 (inactive) in assay [7]. Further, the z-score is -0.495 (inactive) in [8]; -0.904 in assay [9]; -1.29 in assay [12]; -3.8 (inactive) in assay [13]; 0.137 (inactive) in [14]; 0.657 (inactive) in assay [15]. For the same compound, the composite z-score in assay [4] was -1.94 (inactive); in assay [10], -0.0047; in assay [11], 0.406 (inactive); in the assay with XIP peptide (Xip251-270), 0.905.

Turning to `COCCCNC(=O)[C@@]1(C)c2ccccc2C(=O)N(c2ccc(C)cn2)[C@H]1c1ccc(CO)cc1`, the z-score in assay [1] was 0.361; in assay [2], -0.156 (inactive); in assay [3] it was -0.321 (inactive); in assay [5], 0.112 (inactive); in assay [6], -0.795 (inactive); in assay [7], -0.0985 (inactive). The z-score in assay [8] is -0.087 (inactive); in assay [9] it was 0.157; in assay [12], 0.563; in [13], -1.9 (inactive); in [14], 0.228 (inactive); in assay [15], 0.554 (inactive). For the same compound, the composite z-score is 0.0772 (inactive) in [4], 0.286 in [10], -0.625 (inactive) in assay [11] and 0.892 in the assay with XIP peptide (Xip251-270).

For `CCCCC(=C=CC[C@H](O)c1cccc(OCCO)c1)C[C@H](O)COCc1ccccc1`, the z-score in assay [1] was 1.38; in assay [2], -0.919 (inactive); in [3] it was 0.202 (inactive); in [5] it was 0.342 (inactive); in assay [6] it was 0.178 (inactive); in [7] it was 0.525 (inactive). Besides, the z-score in assay [8] is 0.122 (inactive); in assay [9] it was 0.774; in assay [12], -1.88; in assay [13] it was -4.78 (inactive); in assay [14], -0.0835 (inactive); in [15], 0.0554 (inactive). Also, the composite z-score in assay [4] is -1.06 (inactive); in assay [10], -0.165; in assay [11] it was 1.4 (inactive); with XIP peptide (Xip251-270) it was 0.752.

As for `O=C(CS)NCCCCCNC(=O)[C@@H]1C[C@@H]2C(=O)N3CCC[C@H]3C(=O)N2[C@@H]1c1ccc(O)cc1`, the z-score in assay [1] is -0.196; in [2], -0.419 (inactive); in [3], -0.0752 (inactive); in assay [5], -0.102 (inactive); in assay [6], 0.132 (inactive); in assay [7], -0.651 (inactive). Further, the z-score was -0.265 (inactive) in assay [8]; -0.0255 in assay [9]; 0.924 in [12]; -2.66 (inactive) in assay [13]; 0.0756 (inactive) in assay [14]; 0.0698 (inactive) in assay [15]. Also, the composite z-score is 0.252 (inactive) in assay [4], -0.127 in assay [10], 0.262 (inactive) in assay [11] and 0.716 with XIP peptide (Xip251-270).

For the compound `Cc1ccc(S[C@]2(C(=O)NCCN3CCOCC3)CC(=O)N(C3Cc4ccccc4C3)[C@@H]2c2ccc(CO)cc2)cc1`, the z-score in [1] was -0.211; in assay [2], 0.884 (inactive); in assay [3], -0.209 (inactive); in assay [5], 0.0435 (inactive); in [6], 0.948 (inactive); in assay [7], 0.435 (inactive). In addition, the z-score in assay [8] is 0.337 (inactive); in assay [9], -0.109; in assay [12] it was -0.196; in [13] it was -4.63 (inactive); in [14], 0.672 (inactive); in assay [15], 1 (inactive). The composite z-score is 0.408 (inactive) in assay [4], -0.0282 in [10], 0.487 (inactive) in [11] and 0.547 in the assay with XIP peptide (Xip251-270).
